Screens as filed in PubChem BioAssay.
AmpC detergent – inhibitors of E. coli AmpC beta-lactamase with detergent; P00811; AmpC hydrolysis of nitrocefin, absorbance 480 nm, 0.01% Triton; Potency, µM (series often up to 114 µM), without a hit: at the top dose activity change, negative = inhibition, actives largely listed as inhibitors; hit rate 0.041% among 370,000; AID 485294;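 note: 0% = no-compound wells and -100% = no-enzyme wells; nearly all actives have a fitted effect of over 25% in size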
Target sequence (P00811 whole entry, looked up): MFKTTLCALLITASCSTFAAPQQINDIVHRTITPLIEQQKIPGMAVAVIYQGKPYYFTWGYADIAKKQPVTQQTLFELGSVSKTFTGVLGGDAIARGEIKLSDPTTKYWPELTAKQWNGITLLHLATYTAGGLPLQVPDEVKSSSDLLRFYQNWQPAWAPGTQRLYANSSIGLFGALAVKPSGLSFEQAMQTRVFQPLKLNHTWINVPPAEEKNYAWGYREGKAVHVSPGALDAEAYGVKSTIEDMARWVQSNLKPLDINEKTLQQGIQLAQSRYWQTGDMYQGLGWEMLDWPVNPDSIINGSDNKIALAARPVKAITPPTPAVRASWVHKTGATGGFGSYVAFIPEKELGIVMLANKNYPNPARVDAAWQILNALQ
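20 mM phosphate pH 7.0 + 0.01% (detergent screen) or 0.0001% Triton X-100; 5.3 nM AmpC reagent; cpd preinc 15 min RT; nitrocefin (800 uM stock) to start; A480 q20 s × 4 min; Activity was normalised to no-enzyme and no-compound control wells.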
RE007 growth inh – less growth of the S. pombe RE007 Vpr strain; Potency, µM (doses to about 92.2 µM), for inactives: at the highest dose activity change, negative = less growth, usual class: inhibitors; S. pombe RE007 Vpr strain, BacTiter-Glo ATP luminescence, 24 h; hit rate 0.21% among 360,000; active = well fitted falling curve with a large enough effect; inconclusive = small, poorly fitted or top-dose-only effect; inactive = no such curve, though single readings can be large or run the other way; note: % is set by controls: 0 for no effect and ±100 for the full control effect; nearly all actives have a fitted effect of over 50% in size
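Fission yeast RE007 carrying one integrated HIV-1 vpr copy, seeded at OD 0.01 in PMG+AL medium with 23 nL pinned compound. Grown 24 h at 30 degrees; viability read by BacTiter-Glo luminescence after 5 min.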
TbPYK inhibitor – inhibitors of Trypanosoma brucei pyruvate kinase. Q57TT1. TbPYK enzyme, Kinase-Glo Plus ATP luminescence, 45 min. Potency, µM (top dose mostly 76.8 µM), inactives show at the highest dose activity, negative = inhibition, hits mostly inhibitors. hit rate 0.12% among 410,000; note: % is set by controls: 0 for no effect and ±100 for the full control effect; nearly all actives have a fitted effect of over 50% in size
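Enzyme and substrate buffer are dispensed first and compound is pin-transferred. ADP at 130 uM final then starts the reaction, which runs 45 min at room temperature. Detection reagent is added for 10 min before luminescence is imaged.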
SARS PLpro yeast – inhibitors of SARS-CoV papain-like protease in yeast; Potency, µM (doses to about 32.9 µM), inactives show at the top dose activity, positive = growth rescue, most hits filed as activators; hit rate 0.19% among 330,000; S. cerevisiae expressing SARS-CoV PLpro, growth rescue; calls by dose curve; note: 0% is about no effect; nearly all actives have a fitted effect of over 55% in size
Sm TGR inh – blocks Schistosoma mansoni thioredoxin glutathione reductase; hit rate 3% among 360,000; AID 485364; purified TGR, DTNB reduction, TNB absorbance 405 nm; Potency, µM (doses to about 114 µM), inactives show at the top dose activity change, negative = inhibition, actives largely listed as inhibitors; Q962Y6; note: % is set by controls: 0 for no effect and ±100 for the full control effect; nearly all actives have a fitted effect of over 60% in size
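First, TGR (20 nM dispensed) and NADPH were mixed with compound. Second, a 15 min room-temperature incubation followed. Third, further NADPH and then DTNB were added to start the reaction. Finally, TNB absorbance was monitored kinetically.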
AmpC no deterg – inhibitors of E. coli AmpC beta-lactamase without detergent; P00811; AmpC nitrocefin hydrolysis, absorbance 480 nm, 0.0001% Triton; Potency, µM (titrated, usually from 57.1 µM), without a hit: at the top dose activity change, negative = inhibition, actives largely listed as inhibitors; hit rate 0.52% among 330,000; AID 485341;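 note: plate controls were no compound for no effect and no enzyme for full effect; nearly all actives have a fitted effect of over 20% in size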
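AmpC (5.3 nM in the dispensed reagent) in 20 mM phosphate pH 7.0 with 0.01% (detergent screen) or 0.0001% Triton X-100 was preincubated with compounds for 15 min at room temperature. Nitrocefin was then added from an 800 uM solution, and hydrolysis was followed at 480 nm.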
Active calls of the source: *; u = inconclusive; x = no result given; [ ] = another dose, or the depositor's remark. Compounds with a hit are over-represented: about 3.3% of the library has one in this group of screens. Unless noted, calls come from the whole dose curve; as a rule, active = well fitted curve in the direction sought with a large enough effect; inconclusive = small, poorly fitted or top-dose-only effect, or another doubt; inactive = no such curve, though single readings can be large; an effect the other way counts as inactive or inconclusive. Potency is the fitted concentration of half-maximal effect.

SMILES	AmpC detergent	RE007 growth inh	TbPYK inhibitor	SARS PLpro yeast	Sm TGR inh	AmpC no deterg
Cc1cccc(NC(=O)Cn2c(=O)c3cccn3c3ccccc32)c1C	9%	x	0%	x	-2%	x
CCN(c1ccc(C)cc1C)S(=O)(=O)c1nnc(NC(=O)CC(C)C)s1	20%	x	0%	x	1%	x
N#CC1=C(N)Oc2cc(O)c(Cl)cc2C1c1ccccc1F (stereo not drawn)	-10%	x	-6%	0%	45µM*	-51%
CC(O)C(C(=O)OCc1ccc([N+](=O)[O-])cc1)N1C(=O)c2ccccc2C1=O (stereo not drawn)	79µM*	4%	3%	5%	4%	-10%
Cc1nc(NC(=O)CCl)sc1C(=O)N(C)C	-1%	-10%	-2%	0%	16µM*	-22%
CNC(=O)c1cc2n(n1)CCCN(Cc1ccc(F)cc1)C2=O	7%	x	2%	x	5%	x
CC(C)(C)NC(=O)C(c1ccncc1)N(Cc1ccc(F)cc1)C(=O)c1ccc(-c2ccccc2)[nH]1 (stereo not drawn)	2%	1%	-6%	10%	32µM*	127%
COc1ccc(NC(=S)NCCc2ccccc2)c(OC)c1	3%	-11%	-4%	u	-4%	-17%
COc1ccc(Cn2nnnc2CN(Cc2cc3cc(C)ccc3[nH]c2=O)C2CCCC2)cc1	u	2%	4%	12%	35µM*	-33%
COc1ccc(N2C(=O)CS(=O)C(c3ccccc3)C2=O)cc1 (stereo not drawn)	2%	-7%	u	1%	x	-18%
O=C1C2C3C=CC(C2C(=O)N1c1ccc(O)cc1)C1C2C(=O)N(c4ccc(O)cc4)C(=O)C2C31 (stereo not drawn)	1%	0%	-1%	1%	50µM*	-28%
NC(N)=NCCCC(N)C(=O)O (stereo not drawn)	x	x	1%	x	x	x
CC(=O)Nc1ccc(Br)c(Cl)c1	6%	-23%	-1%	-3%	7%	-17%
COc1ccc2cc3c(N)c(C(=O)NCc4ccco4)sc3nc2c1	0%	-16%	0%	-3%	-30%	0.32µM*
CCCCSc1nnc(-c2c[nH]c3ccccc23)n1C	-10%	0%	1%	3%	-29%	-13%
O=[N+]([O-])c1cc(Br)c(O)c(C=Nc2ccc(N3CCOCC3)cc2)c1	-1%	-1%	-3%	-3%	-10%	82%
Cc1c(NC(=O)c2sc3ccccc3c2Cl)cccc1-c1nc2ccccc2o1	21%	x	-3%	x	-2%	x
CC(=O)NS(=O)(=O)c1ccc(NC(=O)/C=C/c2cn(-c3ccccc3)nc2-c2ccccc2)cc1	-9%	x	-2%	18%	-10%	-54%
O=C(COC(=O)c1cccc(S(=O)(=O)N2CCc3ccccc3C2)c1)NCc1ccco1	u	-1%	0%	-2%	28µM*	-46%
CC(=O)C1=C(C)OC(N)=C(C#N)C1c1cccc([N+](=O)[O-])c1 (stereo not drawn)	-10%	1%	-3%	0%	14µM*	-36%
COc1ccc2oc(C(=O)OCC(=O)NC(=O)c3ccccc3)c(C)c2c1	-7%	-1%	-1%	-5%	-1%	-34%
Oc1ccc(C2C=C(c3ccc(F)cc3)Nc3ncnn32)cc1 (stereo not drawn)	-1%	-12%	-1%	1%	45µM*	-27%
CCN(CC(=O)Nc1c(F)cccc1F)C(=O)c1ccc(N2CCCC2)c([N+](=O)[O-])c1	7%	2%	-19%	1%	-2%	0%
COCCn1c(C)cc(O)c(C(c2ccc(OC)cc2)N2CCN(c3ccccc3)CC2)c1=O (stereo not drawn)	-3%	x	2%	x	8.9µM*	x
C=CCn1c(SCC(=O)Nc2ccccc2OC)nnc1-c1ccco1	-3%	x	x	1%	45µM*	-12%
SMILES	AmpC detergent	RE007 growth inh	TbPYK inhibitor	SARS PLpro yeast	Sm TGR inh	AmpC no deterg
Cc1ccc(C2c3cccn3CCN2S(=O)(=O)c2ccc([N+](=O)[O-])cc2)cc1 (stereo not drawn)	3%	x	-1%	x	u	x
COc1cccc(CNC(=O)C2CCN(c3nc4ccc(Cl)cc4[nH]3)CC2)c1	14%	x	3%[15.4 µM]	x	6%	x
CCOC(=O)c1cccc(NC(=O)Cn2ncc3c(=O)oc4ccccc4c32)c1	4%	x	1%	x	10%	x
O=C1NN(c2ccccc2)C(=O)/C1=C\c1coc2ccc(O)cc2c1=O	u	6%	u	-2%	16µM*	-36%
COc1cccc(CN(C)C(=O)c2cc(-c3ccc(OC)c(OC)c3)nc3ccccc23)c1	-3%	-11%	-6%	2%	0%	-22%
COc1cc2c(cc1OC)C(c1ccccc1)N(C(=O)CCl)CC2 (stereo not drawn)	2%	9%	2%	-2%	4µM*	-13%
Cc1ccc(S(=O)(=O)c2nc(-c3ccc(Cl)cc3)oc2N2CCCCCC2)cc1	-2%	x	10%	x	40µM*	x
CCOc1ccc(N(C(C)C(=O)NCc2ccco2)S(C)(=O)=O)cc1 (stereo not drawn)	8%	0%	-3%	1%	45µM*	-10%
S=C(NCCCn1ccnc1)Nc1ccc(Cl)cc1Cl	-5%	-13%	-4%	0%	32µM*	-10%[2.29 µM]
CN(C)c1cc[n+](CC(=O)Nc2c(Cl)cc(Cl)cc2Cl)cc1	-3%	-23%	7%	-2%	40µM*	-8%
Cc1cc(C)cc(OC(C)C(=O)Nc2c(C(=O)c3ccccc3)oc3ccccc23)c1 (stereo not drawn)	1%	x	1%	x	-3%	x
CCOC(=O)CNC(=O)CSc1nnc(-c2ccccc2)n1Cc1ccco1	0%	8%	u	1%	20µM*	-6%
O=C(CC1C(=O)NCCN1Cc1ccc(Cl)c(F)c1)NC1CCC1 (stereo not drawn)	0%	2%	-7%	0%	40µM*	6%
COc1cc2c(cc1OC)C(c1cc(OC)c(OC)cc1[N+](=O)[O-])N(C(C)=O)CC2 (stereo not drawn)	-7%	x	-3%	1%	89µM*	-17%
Cc1ccc2ccc(C(Nc3cccc(C(F)(F)F)c3)c3cccnc3)c(O)c2n1 (stereo not drawn)	-5%	-1%	3%	10µM*	2.2µM*	2%
